Reference: PubChem BioAssay (EPA / NIEHS)
The source made the active and inactive calls. How the source made its calls: active means hit-call score of the fitted dose curve at least 0.9, where 1 is the maximum; inactive means score below 0.9.

Legend:
Conditions in all cases: mRNA level, 48 h; actives raise or lower the signal
[1] = read-out: Tumor necrosis factor receptor superfamily member 6 (Homo sapiens) (UniProt P25445); experiment: LTEA_HepaRG_FAS: Life Technologies and Expression Analysis (LTEA) Assay for Fas cell surface death receptor (FAS) using HepaRG (AID 2283447)
In short: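 FAS transcript level was measured by TaqMan qRT-PCR against three housekeeping genes after 48 h chemical exposure. Cells were HepaRG, 0.5% DMSO vehicle, with a top concentration of 100 uM and half-log dilutions over eight points, in duplicate.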

[2] = read-out: Fatty acid synthase (Homo sapiens) (UniProt P49327); experiment: LTEA_HepaRG_FASN: Life Technologies and Expression Analysis (LTEA) Assay for Fatty Acid Synthase (FASN) using HepaRG (AID 2283448)
In short: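 Differentiated human HepaRG cells were exposed for 48 h in serum-free induction medium to eight half-log concentrations up to 100 uM in 0.5% DMSO, in duplicate. FASN mRNA was quantified by TaqMan qRT-PCR, normalized to ACTB/GAPDH/POLR2A, and fitted bidirectionally against DMSO.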

[3] = read-out: Cyclin D2 (CCND2), CCND2 (gene 894); experiment: LTEA_HepaRG_CCND2: Life Technologies and Expression Analysis (LTEA) Assay for Cyclin D2 (CCND2) using HepaRG (AID 2283449)
In short: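 Read-out is CCND2 mRNA level measured by qRT-PCR in human HepaRG liver cells and normalised to three housekeeping genes. Chemicals were applied for 48 h at up to 100 uM, with gain or loss fitted relative to 0.5% DMSO.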

[4] = read-out: Cyclin Dependent Kinase Inhibitor 1A (CDKN1A), CDKN1A (gene 1026); experiment: LTEA_HepaRG_CDKN1A: Life Technologies and Expression Analysis (LTEA) Assay for Cyclin Dependent Kinase Inhibitor 1A (CDKN1A) using HepaRG (AID 2283450)
In short: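 Gain or loss of CDKN1A transcript is scored by bidirectional fitting against 0.5% DMSO vehicle. Human HepaRG cultures receive chemicals for 48 h across an 8-point series peaking at 100 uM; expression comes from qRT-PCR.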

[5] = read-out: Cyclin D1 (CCND1), CCND1 (gene 595); experiment: LTEA_HepaRG_CCND1: Life Technologies and Expression Analysis (LTEA) Assay for Cyclin D1 (CCND1) using HepaRG (AID 2283451)
In short: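 Expression change is measured by qRT-PCR in HepaRG cells after 48 h treatment across eight concentrations topping at 100 uM, with duplicate wells and DMSO (0.5%) serving as baseline for bidirectional fitting.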

[6] = read-out: catalase (CAT), CAT (gene 847); experiment: LTEA_HepaRG_CAT: Life Technologies and Expression Analysis (LTEA) Assay for catalase (CAT) using HepaRG (AID 2283452);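 on AC50: TaqMan qRT-PCR signal normalized to ACTB GAPDH and POLR2A housekeeping genes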
In short: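 Expression of CAT was quantified by TaqMan qRT-PCR with ACTB/GAPDH/POLR2A normalization after 48 h chemical exposure of HepaRG. Eight-point half-log series, top 100 uM, in 0.5% DMSO; gain or loss fitted against vehicle.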

[7] = read-out: flavin-containing dimethylaniline monooxygenases 3 (FMO3), FMO3 (gene 2328); experiment: LTEA_HepaRG_FMO3: Life Technologies and Expression Analysis (LTEA) Assay for flavin-containing dimethylaniline monooxygenases 3 (FMO3) using HepaRG (AID 2283453);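 on AC50: FMO3 transcript by TaqMan qRT-PCR normalized to ACTB GAPDH and POLR2A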
In short: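 HepaRG, 48 h exposure, 8-pt half-log series from 100 uM, 0.5% DMSO vehicle, duplicates; FMO3 transcript by Fluidigm TaqMan qRT-PCR, housekeeping-normalized; gain/loss fit vs DMSO.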

[8] = read-out: Cytochrome P450 (CYP1A1), CYP1A1 (gene 1543); experiment: LTEA_HepaRG_CYP1A1: Life Technologies and Expression Analysis (LTEA) Assay for Cytochrome P450 (CYP1A1) using HepaRG (AID 2283454)
In short: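 Using HepaRG cultures with 0.5% DMSO as vehicle, eight-concentration exposures (max 100 uM) lasted 48 h. Transcript levels were measured by TaqMan qRT-PCR and normalized to ACTB, GAPDH and POLR2A.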

[9] = read-out: CFLAR gene, CFLAR (gene 8837); experiment: LTEA_HepaRG_CFLAR: Life Technologies and Expression Analysis (LTEA) Assay for CFLAR gene using HepaRG (AID 2283455)
In short: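 HepaRG, 48 h exposure, 8-pt conc-response (100 uM top, half-log), 0.5% DMSO vehicle, duplicates. CFLAR expression by qRT-PCR; ACTB/GAPDH/POLR2A normalization; gain or loss fit vs DMSO baseline.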

[10] = read-out: Forkhead box O1 (FOXO1), FOXO1 (gene 2308); experiment: LTEA_HepaRG_FOXO1: Life Technologies and Expression Analysis (LTEA) Assay for Forkhead box O1 (FOXO1) using HepaRG (AID 2283456)
In short: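 Readout is FOXO1 transcript level by multiplexed qRT-PCR against three housekeeping genes, curve-fitted in both directions relative to 0.5% DMSO vehicle. Human HepaRG cultures received chemicals for 48 h, up to 100 uM in half-log steps.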

Sequence of Fatty acid synthase (Homo sapiens) (P49327 whole entry, looked up): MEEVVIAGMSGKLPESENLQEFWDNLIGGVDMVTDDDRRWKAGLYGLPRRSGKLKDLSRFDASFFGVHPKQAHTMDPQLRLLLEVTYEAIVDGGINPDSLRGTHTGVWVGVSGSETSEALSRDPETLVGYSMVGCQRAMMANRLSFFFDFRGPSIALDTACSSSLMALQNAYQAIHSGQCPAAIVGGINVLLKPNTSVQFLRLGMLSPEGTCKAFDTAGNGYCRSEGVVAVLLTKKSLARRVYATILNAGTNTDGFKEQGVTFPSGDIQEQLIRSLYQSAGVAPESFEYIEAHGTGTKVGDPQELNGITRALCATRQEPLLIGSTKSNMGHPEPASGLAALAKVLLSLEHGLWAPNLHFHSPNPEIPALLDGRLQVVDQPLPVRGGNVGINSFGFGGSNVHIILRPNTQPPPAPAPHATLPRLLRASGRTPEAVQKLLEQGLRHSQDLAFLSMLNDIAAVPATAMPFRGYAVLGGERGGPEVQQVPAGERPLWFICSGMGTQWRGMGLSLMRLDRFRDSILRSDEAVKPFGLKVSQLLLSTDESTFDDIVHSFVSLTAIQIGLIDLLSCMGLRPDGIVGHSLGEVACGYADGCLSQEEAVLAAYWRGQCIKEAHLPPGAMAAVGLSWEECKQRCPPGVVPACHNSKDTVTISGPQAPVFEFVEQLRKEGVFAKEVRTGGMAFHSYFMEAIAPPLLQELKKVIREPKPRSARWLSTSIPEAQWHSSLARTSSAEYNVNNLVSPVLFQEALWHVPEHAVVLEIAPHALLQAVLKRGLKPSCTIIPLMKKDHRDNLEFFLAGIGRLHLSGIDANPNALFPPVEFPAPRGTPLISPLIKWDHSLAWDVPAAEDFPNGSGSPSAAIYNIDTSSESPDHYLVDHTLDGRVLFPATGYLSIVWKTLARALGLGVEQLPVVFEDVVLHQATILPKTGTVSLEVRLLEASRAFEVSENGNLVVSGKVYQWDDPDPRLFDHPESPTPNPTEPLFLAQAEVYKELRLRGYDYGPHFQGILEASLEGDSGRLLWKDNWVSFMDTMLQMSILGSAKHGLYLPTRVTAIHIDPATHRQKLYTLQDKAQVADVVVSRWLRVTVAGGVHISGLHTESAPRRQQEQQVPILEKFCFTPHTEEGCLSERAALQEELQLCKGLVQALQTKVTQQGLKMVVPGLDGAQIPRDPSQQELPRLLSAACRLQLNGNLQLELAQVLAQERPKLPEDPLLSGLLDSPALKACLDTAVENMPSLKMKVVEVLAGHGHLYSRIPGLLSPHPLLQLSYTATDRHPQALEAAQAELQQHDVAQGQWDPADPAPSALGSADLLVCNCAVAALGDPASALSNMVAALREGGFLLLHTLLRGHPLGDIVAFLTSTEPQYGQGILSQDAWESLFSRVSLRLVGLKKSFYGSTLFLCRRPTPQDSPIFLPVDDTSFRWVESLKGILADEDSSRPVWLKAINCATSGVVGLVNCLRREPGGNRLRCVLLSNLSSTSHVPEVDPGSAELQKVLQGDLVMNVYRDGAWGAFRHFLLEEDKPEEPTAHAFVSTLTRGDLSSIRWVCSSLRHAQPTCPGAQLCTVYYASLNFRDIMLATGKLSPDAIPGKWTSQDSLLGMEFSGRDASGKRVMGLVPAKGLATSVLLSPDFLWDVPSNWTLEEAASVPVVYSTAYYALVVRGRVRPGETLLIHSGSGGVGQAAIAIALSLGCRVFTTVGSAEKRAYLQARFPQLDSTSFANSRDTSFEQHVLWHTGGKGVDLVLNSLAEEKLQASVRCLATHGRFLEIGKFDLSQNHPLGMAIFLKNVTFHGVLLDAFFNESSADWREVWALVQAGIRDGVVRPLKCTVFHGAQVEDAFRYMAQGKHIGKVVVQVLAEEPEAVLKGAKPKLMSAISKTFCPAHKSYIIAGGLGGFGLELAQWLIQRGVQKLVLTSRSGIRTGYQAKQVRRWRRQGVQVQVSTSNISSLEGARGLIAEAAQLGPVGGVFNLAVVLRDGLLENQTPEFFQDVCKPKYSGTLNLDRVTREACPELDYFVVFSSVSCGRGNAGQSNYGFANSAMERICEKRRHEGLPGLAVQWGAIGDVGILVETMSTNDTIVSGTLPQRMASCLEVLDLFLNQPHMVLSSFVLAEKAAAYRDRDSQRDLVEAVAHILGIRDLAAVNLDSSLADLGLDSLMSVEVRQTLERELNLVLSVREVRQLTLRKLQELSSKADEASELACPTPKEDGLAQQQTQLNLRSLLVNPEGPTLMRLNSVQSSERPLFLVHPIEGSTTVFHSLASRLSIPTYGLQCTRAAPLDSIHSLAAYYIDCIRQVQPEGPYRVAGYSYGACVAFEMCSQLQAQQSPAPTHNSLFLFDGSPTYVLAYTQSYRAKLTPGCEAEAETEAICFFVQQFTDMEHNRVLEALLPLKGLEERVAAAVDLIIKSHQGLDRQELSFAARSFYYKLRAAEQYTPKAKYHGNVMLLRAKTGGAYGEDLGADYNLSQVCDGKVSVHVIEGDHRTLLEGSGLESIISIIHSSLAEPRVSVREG

| SMILES | outcome [1] | outcome [2] | outcome [3] | AC50 [4] | outcome [5] | outcome [6] | outcome [7] | AC50 [8] | outcome [9] | outcome [10] | outcome [4] | outcome [8] | AC50 [3] | AC50 [6] | AC50 [7] | AC50 [10] | AC50 [2] | AC50 [1] |
| --- | --- | --- | --- | --- | --- | --- | --- | --- | --- | --- | --- | --- | --- | --- | --- | --- | --- | --- |
| c1cc2c3c(cccc3c1)CC2 | inactive | inactive | inactive | 0.387 µM (active) | inactive | inactive | inactive | 72.4 µM (active) | inactive | inactive |  |  |  |  |  |  |  |  |
| O=C(O)C(Cl)Cl | inactive | inactive | inactive |  | inactive | inactive | inactive |  | inactive | inactive | inactive | inactive |  |  |  |  |  |  |
| CC(Cc1ccc(OCC(=O)O)cc1)NCC(O)c1csc(C(F)(F)F)n1 (centres undefined) | inactive | inactive | inactive |  | inactive | inactive | inactive | 0.0496 µM (active) | inactive | inactive | inactive |  |  |  |  |  |  |  |
| CC(Cl)(Cl)C(=O)O | inactive | inactive | inactive |  | inactive | inactive | inactive |  | inactive | inactive | inactive | inactive |  |  |  |  |  |  |
| CCNc1nc(Cl)nc(NC(C)(C)C)n1 | inactive | inactive | inactive |  | inactive | inactive | inactive | 22.7 µM (active) | inactive | inactive | inactive |  |  |  |  |  |  |  |
| c1nc[nH]n1 | inactive | inactive |  |  | inactive | inactive | inactive | 0.146 µM (active) | inactive | inactive | inactive |  | 0.0353 µM (active) |  |  |  |  |  |
| Nc1ccc(Cl)cc1 | inactive | inactive | inactive |  | inactive | inactive | inactive | 28 µM (active) | inactive | inactive | inactive |  |  |  |  |  |  |  |
| CN(C)C(=O)Cl | inactive | inactive | inactive |  | inactive | inactive | inactive | 50 µM (active) | inactive |  | inactive |  |  |  |  |  |  |  |
| Nc1cc2c3c(c1)C(c1ccccc1)=N[C@@H](NC(=O)c1cccnc1)C(=O)N3CC2 | inactive | inactive | inactive |  | inactive | inactive | inactive | 31.8 µM (active) | inactive | inactive | inactive |  |  |  |  |  |  |  |
| OCC1CO1 (centres undefined) | inactive | inactive | inactive |  | inactive | inactive | inactive |  | inactive | inactive | inactive | inactive |  |  |  |  |  |  |
| ClC1=C(Cl)C2(Cl)C3C(Cl)C(Cl)CC3C1(Cl)C2(Cl)Cl (centres undefined) | inactive | inactive | inactive |  | inactive | inactive | inactive | 33.4 µM (active) | inactive | inactive | inactive |  |  |  |  |  |  |  |
| O=C(O)C1C(C(=O)O)C2(Cl)C(Cl)=C(Cl)C1(Cl)C2(Cl)Cl (centres undefined) | inactive | inactive | inactive |  | inactive | inactive | inactive |  | inactive | inactive | inactive | inactive |  |  |  |  |  |  |
| O=P(Oc1ccccc1)(Oc1ccccc1)Oc1ccccc1 | inactive | inactive | inactive | 77.7 µM (active) | inactive | inactive | inactive | 26 µM (active) | inactive | inactive |  |  |  |  |  |  |  |  |
| Cc1ccc([N+](=O)[O-])cc1C | inactive | inactive | inactive |  | inactive | inactive | inactive | 68.1 µM (active) | inactive | inactive | inactive |  |  |  |  |  |  |  |
| CCN(CC)c1ccccc1 | inactive | inactive | inactive |  | inactive | inactive | inactive | 50 µM (active) | inactive | inactive | inactive |  |  |  |  |  |  |  |
| CCOS(=O)(=O)OCC | inactive | inactive | inactive |  | inactive | inactive | inactive |  | inactive | inactive | inactive | inactive |  |  |  |  |  |  |
| CCCCc1ccccc1 | inactive | inactive | inactive |  | inactive | inactive | inactive | 75.6 µM (active) | inactive | inactive | inactive |  |  |  |  |  |  |  |
| ClC(Cl)(Cl)c1ccccc1 | inactive | inactive | inactive |  | inactive | inactive | inactive |  | inactive | inactive | inactive | inactive |  |  |  |  |  |  |
| [N-]=[N+]=[N-] | inactive | inactive | inactive | 74.9 µM (active) | inactive |  |  |  | inactive |  |  | inactive |  | 82.9 µM (active) | 88.5 µM (active) | 76.1 µM (active) |  |  |
| Cc1ccc(N)cc1N | inactive |  | inactive |  | inactive | inactive | inactive | 21.6 µM (active) | inactive | inactive | inactive |  |  |  |  |  | 14.7 µM (active) |  |
| CCCN(CCC)c1c([N+](=O)[O-])cc(C(C)C)cc1[N+](=O)[O-] |  | inactive | inactive |  | inactive | inactive | inactive | 24.5 µM (active) | inactive | inactive | inactive |  |  |  |  |  |  | 12.7 µM (active) |
